Many of the other results were omitted from the sample, so hits are more common in it than they were.
CHX counter – affects cycloheximide protein synthesis inhibition readout, counter-screen; cell reporter, cycloheximide protein synthesis inhibition counterscreen; max response, %; 300,000 compounds, 12% hits; in the data active means max response mostly above about 13%, no sharp cut-off; inactive means mostly below about 14%; further: read at 38.3 µM for the half of the compounds with a filed dose; 0% is about no effect
FBPA Giardia inh – inhibitors of Giardia lamblia fructose-1,6-bisphosphate aldolase; A8B2U2; purified Giardia FBPA; Potency, µM (titrated, usually from 59.6 µM), for inactives: top-dose activity, negative = inhibition, actives largely listed as inhibitors; 290,000 compounds, 0.71% hits; AID 2451; further: potency means the concentration at half of the fitted maximal effect; on the % scale 0 is the no-effect control and ±100 the full control effect; nearly all actives have a fitted effect of over 55% in size
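40 nM FBPA preincubated 10 min at RT with compound (up to 57.5 uM final), then substrate plus GAPDH/TPI/NAD/arsenate coupling and diaphorase/resazurin added. Fluorescence read after 20 min at RT, 525/598 nm.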
LmPK inhibitor – inhibitors of Leishmania mexicana pyruvate kinase. Q27686. AID 1721. 290,000 compounds, 0.37% hits. Potency, µM (series often up to 57.5 µM), inactives show at the highest dose activity change, negative = inhibition, usual class: inhibitors. purified LmPK, Kinase-Glo ATP luminescence, 1 h; further: potency means the concentration at half of the fitted maximal effect; on the % scale 0 is the no-effect control and ±100 the full control effect
Target sequence (Q27686 whole entry, looked up): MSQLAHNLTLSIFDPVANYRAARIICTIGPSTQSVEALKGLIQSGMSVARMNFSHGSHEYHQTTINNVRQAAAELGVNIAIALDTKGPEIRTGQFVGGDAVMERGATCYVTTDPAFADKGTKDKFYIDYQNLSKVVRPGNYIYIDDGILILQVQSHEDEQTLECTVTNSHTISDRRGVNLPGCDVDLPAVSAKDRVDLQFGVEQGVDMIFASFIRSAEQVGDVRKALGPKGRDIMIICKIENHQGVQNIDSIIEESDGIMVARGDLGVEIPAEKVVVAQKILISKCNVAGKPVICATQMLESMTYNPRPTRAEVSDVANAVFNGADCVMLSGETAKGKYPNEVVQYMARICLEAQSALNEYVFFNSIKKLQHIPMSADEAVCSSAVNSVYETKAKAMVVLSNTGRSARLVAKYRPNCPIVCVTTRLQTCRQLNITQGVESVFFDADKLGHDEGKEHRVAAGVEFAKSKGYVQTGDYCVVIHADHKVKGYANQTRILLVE
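In 50 mM imidazole pH 7.2 with 7 mM MgCl2, LmPK (0.1 nM) turned over PEP (0.5 mM) and ADP (0.1 mM) for 1 h at room temperature. Luciferase read-out of ATP.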
Tb PYK inh – inhibitors of Trypanosoma brucei pyruvate kinase. AID 624173. 410,000 compounds, 0.12% hits. Potency, µM (highest dose often 76.8 µM), inactives show at the top dose activity, negative = inhibition, hits mostly inhibitors. Q57TT1. TbPYK enzyme, Kinase-Glo Plus ATP luminescence, 45 min; further: potency means the concentration at half of the fitted maximal effect; on the % scale 0 is the no-effect control and ±100 the full control effect; nearly all actives have a fitted effect of over 50% in size
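Luminescent Kinase-Glo Plus end-point after 45 min room-temperature reaction of T. brucei pyruvate kinase started with 130 uM ADP (final). Buffer TEA 50 mM pH 7.2 with KCl, MgCl2, BSA, Tween-20; titration-based qHTS with fitted concentration-effect curves.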
Shiga inhibitor – Shiga toxin inhibition; inhibition, % at 38.7 µM; 290,000 compounds, 9.2% hits; Vero cells, Shiga toxin protein synthesis inhibition reporter; AID 2315; in the data active means inhibition mostly above about 28%, no sharp cut-off; inactive means mostly below about 43%; further: 0% is about no effect
RE007 growth inh – less growth of the S. pombe RE007 Vpr strain; Potency, µM (highest dose often 92.2 µM), inactives show top-dose activity change, negative = less growth, hits mostly inhibitors; S. pombe RE007 Vpr strain, BacTiter-Glo ATP luminescence, 24 h; 360,000 compounds, 0.21% hits; active means well fitted falling curve with a large enough effect; inconclusive means small, poorly fitted or top-dose-only effect; inactive means no such curve, though single readings can be large or run the other way; further: potency means the concentration at half of the fitted maximal effect; on the % scale 0 is the no-effect control and ±100 the full control effect; nearly all actives have a fitted effect of over 50% in size
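Fission yeast RE007 carrying one integrated HIV-1 vpr copy, seeded at OD 0.01 in PMG+AL medium with 23 nL pinned compound. Grown 24 h at 30 degrees; viability read by BacTiter-Glo luminescence after 5 min.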
* = called active by the depositor; u = inconclusive; x = not tested or not shown; [ ] = dose if it differs, or a comment. Unless noted, the call rests on the fitted dose curve; in most records, active means well fitted curve in the direction sought with a large enough effect; inconclusive means small, poorly fitted or top-dose-only effect, or another doubt; inactive means no such curve, though single readings can be large; an effect the other way counts as inactive or inconclusive.

SMILES	CHX counter	FBPA Giardia inh	LmPK inhibitor	Tb PYK inh	Shiga inhibitor	RE007 growth inh
O=C(NNC(=O)c1cccc2ccccc12)c1ccc(Cl)cc1	x	x	x	2%	x	9%
COC(=O)[C@@H]1C[C@H]1[C@@H](NC(=O)Oc1ccc(F)cc1)c1ccccc1	x	-14%	x	x	x	x
COc1cc(OC)cc(C(=O)Nc2ccc(CN3CCCCC3)cc2)c1	-2	6%	4%	0%	11	3%
CC(C)(C)C1CCC(=O)N(CCOc2ccccc2)CC1 (centres undefined)	28*	9%	0%	-9%	43*	14%
CN(Cc1c(F)cccc1Cl)C(=O)c1cnc2ccccc2n1	12*	-12%	3%	-3%	43	10%
CCN(CC)c1nn2c(=O)c(C(=O)NCCc3ccc(C)cc3)cnc2s1	x	x	x	-3%	x	x
COc1cc(NC(=O)c2oc3ccccc3c2C)ccc1NC(=O)c1ccco1	29*	-5%	7%	-4%	63*	-8%
COc1cccc(C2=NO[C@@H]3C(=O)N(c4ccc5c(c4)OCCO5)C(=O)[C@H]23)c1OC	66*	u	1%	1%	109*	0%
O=C(COC(=O)c1ccco1)c1ccccc1	48*	7%	-1%	-6%	112*	-21%
Cc1ccc(Nc2nc(N/N=C/c3c[nH]c4ccccc34)nc(N3CCOCC3)n2)cc1	15*	0%	1%	5%	47	3%
Clc1cccc(-c2nnc(-c3ccno3)o2)c1	24	1%	-1%	-8%	22	u
COc1cc(NC2CCCCC2O)c2nc(-c3ccc(Cl)cc3)ccc2c1 (centres undefined)	85*	u	6%	-5%	134*	9%
COc1ccc(OC)c(N(CC(=O)NCc2ccccc2)S(=O)(=O)c2ccccc2)c1	x	x	x	0%	x	x
O=C(CSc1ccccc1C(=O)O)c1ccccc1	7	2%	1%	-2%	21	-2%
Cc1cc(C)cc(NC(=O)c2cc(S(=O)(=O)N3CCCC3)ccc2F)c1	x	x	x	-1%	x	x
CC(C)(C)n1cnc2cc(NC(=O)c3ccco3)ccc21	25*	9%	1%	-14%	62*	-7%
COc1cc(OC)cc(C(=O)Nc2ccc(C(=O)Nc3ccccc3OC)cc2)c1	x	x	x	3%	x	-9%
CC(C)c1ccc(/C=C/c2ccc(=O)n(C)n2)cc1	27*	-4%	-17%	0%	93*	-1%
NC(=S)NNC(=O)c1cccc(Br)c1	14	-8%	7%	x	-4	x
COc1ccc(C2NC(=S)N3C(c4ccc(OC)c(OC)c4)NC(=S)N23)cc1OC (centres undefined)	x	x	x	-5%	x	x
Cn1c(CNC(=O)CCNC(=O)c2cccc(Cl)c2)cc(=O)n(C)c1=O	-3	x	-10%	2%	-12	3%
CCOc1ccc(NC(=S)NC(=O)c2c(Cl)c(C)nn2C)c([N+](=O)[O-])c1	1	u	0%	4%	3	1%
COc1ccc(OCc2cc(C(=O)NC(C)c3nc(C)cs3)no2)c(Cl)c1 (centres undefined)	x	x	x	-5%	x	4%
Cc1nn(CC(=O)Nc2ccc(N3CCOCC3)cc2)c(C)c1Cl	8.8*	x	-5%	2%	35	-4%
CCc1ccc(NS(=O)(=O)c2ccc(-c3cc(C)no3)cc2)cc1	x	x	x	-8%	x	x
SMILES	CHX counter	FBPA Giardia inh	LmPK inhibitor	Tb PYK inh	Shiga inhibitor	RE007 growth inh
CCOc1ccc(CCNC(=O)NCc2noc3ccc(C)cc23)cc1	x	x	x	-1%	x	x
O=C(Nc1cc(Cl)ccc1N1CCOCC1)c1ccc2c(c1)OCCO2	1	-10%	6%	-3%	4	-12%
CC(=O)Nc1ccccc1C(=O)C(=O)Nc1cccc(F)c1	x	x	x	1%	x	-10%
O=C(COc1cc(F)ccc1[N+](=O)[O-])NCCCc1ccccc1	1	-2%	-1%	4%	11	26%
CCCc1nnc(NC(=O)c2nc(S(=O)(=O)Cc3cccc(C)c3)ncc2Cl)s1	52*	x	0%	3%	68*	2%
CC(Cc1cccs1)NC(=O)Nc1ccc(Cl)c(Cl)c1 (centres undefined)	45*	-8%	2%	3%	59*	25%
Cc1cccc(C)c1OCc1cc(C(=O)N2CCN(c3ccccc3)CC2C)no1 (centres undefined)	16*	x	-3%	-3%	26	1%

Screening results deposited in PubChem BioAssay by National Center for Advancing Translational Sciences (NCATS).
